Measurements reported in PubChem BioAssay AID540308 (The Scripps Research Institute Molecular Screening Center, 2011).
Screen size: about 360,000 compounds; about 3,500 (0.97%) were called active. The list comes from a sample in which actives are over-represented; it also holds similar structures and randomly drawn compounds. Values without a mark were called inactive.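 Rule for the calls: active = activation above a per-plate cutoff, the mean activation of sample wells on that plate plus 3 SD (cut at about 8% in these data); inactive = the rest.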

Each compound was assayed against Melanocortin receptor 4 (Homo sapiens) (UniProt P32245) (assay: activators of MC4R beta-arrestin recruitment – cell-based, luminescence, agonist arm of biased-ligand search, primary screen (AID 540308)). Conditions: U2OS MC4R beta-arrestin complementation, at 8.9 µM, active compounds read high, percent of melanotan II response, DMSO zero.
Melanocortin receptor 4 (Homo sapiens), sequence (P32245 whole entry, looked up): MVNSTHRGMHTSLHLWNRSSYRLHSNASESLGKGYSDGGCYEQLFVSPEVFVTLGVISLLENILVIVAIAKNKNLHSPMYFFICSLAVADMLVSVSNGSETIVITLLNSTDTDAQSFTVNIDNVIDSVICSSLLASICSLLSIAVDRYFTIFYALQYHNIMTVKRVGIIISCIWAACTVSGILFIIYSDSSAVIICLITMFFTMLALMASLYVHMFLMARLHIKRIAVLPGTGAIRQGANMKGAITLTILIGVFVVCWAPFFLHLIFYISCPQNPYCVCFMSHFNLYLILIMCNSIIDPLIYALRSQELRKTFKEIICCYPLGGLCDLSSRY
In the case of `COc1ccc(O)c(/C=N/N=C/c2cccc([N+](=O)[O-])c2)c1`, the activation is reported as -0.29%.
`CCc1ccc(-c2cc(C(=O)NN3CCN(C)CC3)c3ccccc3n2)cc1` showed an activation of -0.59%.
With `COc1ccc(-c2sc3ccc(OC)cc3c2C#Cc2ccccn2)cc1` the activation was -2.74%.
`COc1ccccc1Nc1ncnc2c1oc1ccccc12` was tested, and the activation was 0.07%.
For `O=C(Nc1ccc(F)cc1)Nc1nnc([C@H]2C[C@H](O)[C@@H](CO)O2)s1`, the activation was 0.21%.
Work on `CCCOC(=O)c1[nH]c2c(c1C)C(=O)CC(c1cccs1)C2` (configuration not stated) yielded an activation of -0.13%.
`COc1ccc(NC(=O)C2(C)Cc3c(-c4cccc(NC(C)=O)c4)ccnc3O2)cc1OC` (configuration not stated) gave an activation of -2.08%.
With `COc1ccc(Nc2oc(-c3ccccc3Cl)nc2C#N)cc1` the activation was 13.3% (active).
`CCSc1nc2sc3c(c2c(=O)[nH]1)CC(C)(C)OC3` showed an activation of -0.6%.
Work on `O=C(NCc1ccco1)c1cccc(-c2ccc3nncn3c2)c1` yielded an activation of 1.37%.
In the case of `OC(c1ccc(Cl)c(F)c1)c1ncc(-c2ccccc2Cl)[nH]1` (configuration not stated), the activation is reported as 5.44%.
With `CCCCC(=O)N(C)c1c(CC)nc2c(OCc3ccc(Cl)cc3Cl)cccn12` the activation was 0.75%.
For `Cc1cc(/C=C(/C#N)C(=O)Nc2ccc(Cl)cc2)c(C)n1-c1cccnc1`, the activation was 11.4% (active).
`COc1cccc(CNCCc2c[nH]c3ccccc23)c1OCc1ccccc1F` was tested, and the activation was 10.3% (active).
With `O=C(COC(=O)c1ccccc1Cl)NC1CCCCCCC1` the activation was -2.78%.
In the case of `COc1ccc2oc(-c3cccc(NC(=O)CSc4ccc(Cl)cc4)c3)nc2c1`, the activation is reported as 5.84%.
`Cc1nn(-c2ccccc2)c(NC(=O)c2cccs2)c(-c2ccc(Cl)cc2)c1=O` was tested, and the activation was -1.07%.
In the case of `CC1(Oc2ccc(Cl)cc2)CCN(Cc2csc3ccccc23)C1` (configuration not stated), the activation is reported as 5.74%.
With `CC(C)(C)CC(=O)Nc1nc(C(N)Cc2ccc(C(F)(F)F)cc2)cs1` (configuration not stated) the activation was 9.49% (active).
In the case of `O=C(N/N=C/c1ccc(OC(=O)c2ccccc2Cl)cc1)c1ccc(O)cc1`, the activation is reported as 13.4% (active).
`CCc1nc2c(OCc3cccc(OC)c3)cccn2c1N(C)C(=O)C(C)C` gave an activation of 1.4%.
With `CCCOc1ccc(F)cc1-c1cc(C(=O)Nc2ccc(F)c(Cl)c2)[nH]n1` the activation was 2.17%.
In the case of `CC1CCCC(NC(=O)c2cc(-c3ccncc3)nc3ccccc23)C1C` (configuration not stated), the activation is reported as 8.93% (active).
In the case of `Fc1ccccc1COc1ccccc1CNCc1ccncc1`, the activation is reported as -1.5%.
For `CNc1cncc(-c2cccc(C(=O)N3CCOCC3)c2)n1`, the activation was -2.12%.
`COc1ccc(OCC(=O)Nc2ccc(N3CCC(C)CC3)cc2)cc1` was tested, and the activation was 10.2% (active).
`O=C(NCc1cccnc1)c1cc(C2CCCN(C(=O)C3CCCCC3)C2)on1` (configuration not stated) gave an activation of 0.25%.
For `CNC(=S)N/N=C/c1ccc(OCc2ccccc2)c(Br)c1`, the activation was 8.56% (active).
`CN(C)CCNC(=O)c1cccc(-c2cnc3c(NC=O)cc(-c4cccc(C(F)(F)F)c4)cn23)c1` was tested, and the activation was 13.3% (active).
With `Cc1cc(Cl)ccc1-c1nc(NCCN(C)C)nc2ccsc12` the activation was -0.54%.
In the case of `CCOC(=O)c1[nH]cnc1C(=O)Nc1ccccc1C`, the activation is reported as 1%.
`CCc1nc2c(OCc3ccc(F)c(F)c3)cccn2c1N(C)C(=O)c1ccco1` gave an activation of 1.17%.
For `CC(C)(C)OC(=O)N1CCC(NC(=O)c2[nH]cnc2C(=O)N[C@@H](Cc2ccccc2)C(=O)OCc2ccccc2)CC1`, the activation was 17.8% (active).
`O=C(NCc1ccccc1Cl)c1csc([C@@H]2O[C@H](CO)[C@@H](O)[C@H]2O)n1` showed an activation of -0.25%.
With `CC1(Cc2cccc(C#N)c2)C(=O)Nc2ccc(-c3cccc(C(F)(F)F)c3)cc21` (configuration not stated) the activation was 1.34%.
For `N#C/C(=C(/O)COC(=O)COc1ccc(Cl)cc1)c1nc2ccccc2[nH]1`, the activation was 14.5% (active).
For `C=CCn1c(SCCOc2ccc(OC)cc2)nnc1C(NC(=O)c1ccc(OC)cc1)C(C)C` (configuration not stated), the activation was 2.5%.
`COc1cc(C(O)c2nc(-c3cnn(C)c3)cs2)ccc1F` (configuration not stated) gave an activation of -1.52%.
In the case of `Cc1ccccc1CN1CCC(C(=O)Nc2ccc(Oc3cccnc3)cc2)CC1`, the activation is reported as -3.23%.
In the case of `CC(=O)Nc1ccc(NC(=S)NC(=O)c2ccc([N+](=O)[O-])c(C)c2)cc1`, the activation is reported as 0.22%.
`COc1ccc2sc(-c3ccc(S(C)(=O)=O)cc3)c(-c3ccc(C(N)=O)cc3)c2c1` gave an activation of 0.87%.
For `CCNC(=S)Nc1ccc2c(c1)c(=O)n(C)n2Cc1ccc(Cl)cc1`, the activation was -1.45%.
Compound `CC(=O)N1CCN(C(=O)c2cc(-c3ccc(C)o3)nc3ccccc23)CC1` has an activation of -2.54%.
`CCc1nc2ccc(C(=O)N(C)Cc3ccco3)cn2c1N(C)C(=O)Cc1ccccc1` gave an activation of -1.99%.
`CCCCNc1nc2c(c(=O)n(C)c(=O)n2C)n1Cc1cccc(OC)c1` was tested, and the activation was -2.77%.
Work on `CC(C)NC(=O)CCCn1c(=S)[nH]c2cc3c(cc2c1=O)OCO3` yielded an activation of -1.77%.
Compound `O=C(Nc1ccc(Cl)cc1)c1csc([C@@H]2O[C@H](CO)[C@H](O)[C@H](O)[C@H]2O)n1` has an activation of -0.59%.
`COc1ccc(Cc2nnc(NC(=O)c3cc(OC)c(OC)c(OC)c3)s2)cc1OC` gave an activation of 0.62%.
Compound `COc1ccccc1CNC(=O)c1cc(-c2cc(F)ccc2OC)n[nH]1` has an activation of 1.31%.
`CC1(C(=O)Nc2cccc(Oc3ccccc3)c2)CCN1Cc1ccccc1Cl` (configuration not stated) was tested, and the activation was -1.51%.
`COc1cncc(-c2cnc3sc(NCCc4ccccn4)nn23)c1` was tested, and the activation was -0.85%.
With `Cc1csc(NC(=O)c2ccc(-c3ccc(Cl)cc3Cl)o2)n1` the activation was 12.6% (active).
For `Cc1ccc2nc(-c3ccncc3)cc(C(=O)Nc3ccncc3)c2c1`, the activation was 10.5% (active).
`COc1cc(NC(=O)c2cc(-c3ccc(F)cc3OC(C)C)n[nH]2)cc(OC)c1OC` showed an activation of 3.09%.
Work on `CC1(C(=O)Nc2ccc3c(c2)OCCO3)CCN1C(=O)Cc1cc(F)ccc1F` (configuration not stated) yielded an activation of -0.93%.
`COc1ccc(C2CC(c3cccc(OC)c3)=NN2c2ccc(S(N)(=O)=O)cc2)cc1` (configuration not stated) was tested, and the activation was -0.4%.
`CC[C@]1(C(=O)OC)[C@H]2C(=O)N(Cc3ccccc3)C(=O)[C@H]2[C@H]2CN=C(SCc3ccccc3)N21` gave an activation of -0.47%.
Work on `COc1ccc(C(C)(O)c2nc(-c3ccc(C)c(C)c3)cs2)cc1` (configuration not stated) yielded an activation of 0.79%.
Compound `CC(=O)c1cccc(-c2cnc3c(NC=O)cc(-c4cccc(C(=O)N(C)C)c4)cn23)c1` has an activation of 6.06%.
With `C=CCn1c(CNC(=O)c2ccco2)nnc1SCC(=O)c1ccc(OC)cc1` the activation was -1.26%.
`COc1ccc(CC(N)c2csc(NC(=O)NC(c3ccccc3)c3ccccc3)n2)cc1` (configuration not stated) was tested, and the activation was 13.1% (active).
`COC(=O)c1sccc1NC(=O)c1cc(OC)c(OC)c(OC)c1` was tested, and the activation was 10.6% (active).
For `C/C(=N\Nc1ccc(Cl)nn1)c1ccccc1O`, the activation was -0.38%.
For `CC(OC(=O)c1cccc(S(=O)(=O)N2CCOCC2)c1)C(=O)NCC1CCCCC1` (configuration not stated), the activation was 0.27%.
`O=C(Nc1ccc(N2CCOCC2)cc1)c1cccc2c(-c3ccc(F)c(F)c3)coc12` was tested, and the activation was 3.52%.
`CC1(C(=O)NCC2CCOCC2)Cc2c(-c3cccc(C(N)=O)c3)ccnc2O1` (configuration not stated) gave an activation of 0.47%.
`CCc1nc2c(OCCOc3ccccc3)cccn2c1N(C)C(=O)c1ccccc1F` was tested, and the activation was -0.99%.
In the case of `CN(C)CCCOc1ccc(-c2ccc3nccn3c2)cn1`, the activation is reported as -1.74%.
`Cc1ccccc1-c1csc(C(O)c2cccc(Cl)c2)n1` (configuration not stated) gave an activation of -1.62%.
`COc1ccc(Cn2cccc(NC(=O)Nc3ccc(C#N)cc3)c2=O)cc1` was tested, and the activation was 8.99% (active).
`O=C(CSc1ccccc1)Nc1nnc(/C=C/c2ccccc2)s1` was tested, and the activation was 10.9% (active).
`CCCCNc1c(-c2ccc(OC)c(Sc3ccc(OC)cc3)c2)nc2ccc(Cl)cn12` showed an activation of -1.91%.
Work on `CCCC(=O)N1CCC1(C)C(=O)NS(=O)(=O)c1ccc(Cl)cc1` (configuration not stated) yielded an activation of -0.17%.
With `CN(CC(=O)Nc1ccc(Cl)cc1)C(=O)c1ccc(COc2ccccc2)cc1` the activation was 23.3% (active).
With `O=C(NCCN1CCOCC1)c1ccccc1N1C(=O)[C@@H]2Cc3c([nH]c4ccccc34)C(c3cccc(Cl)c3)N2C1=O` (some centres not stated) the activation was -1.7%.
`CCc1nc2ccc(C(=O)Nc3ccc(OC)c(OC)c3)cn2c1N(C)C(=O)c1cccc(OC)c1` showed an activation of -1.68%.
`CN(C)CCCN(C(=O)c1ccc(S(=O)(=O)N2CCCCCC2)cc1)c1nc2ccc(Br)cc2s1` was tested, and the activation was 9.74% (active).
`CCc1nc2ccc(C(=O)N(C)CCN(C)C)cn2c1N(CC)CCOC` gave an activation of -1.01%.
Compound `Cc1ccc(NC(=O)c2sc3nc(N)c(C#N)cc3c2N)cc1` has an activation of 7.55%.
With `CC(C)Oc1cc(F)ccc1-c1cc(C(=O)Nc2ccc(F)cc2)[nH]n1` the activation was -0.4%.
`O=C(NCCc1ccc(Cl)cc1Cl)c1cc([N+](=O)[O-])c[nH]c1=O` was tested, and the activation was -2.62%.
`COC(=O)c1ccc(CN2C(=O)C(Cc3ccccc3)ON=C2c2ncccc2C)o1` (configuration not stated) showed an activation of 0.08%.
For `CSc1ccc(CN2CCC2(C)C(=O)Nc2ccc(C)c(O)c2)cc1` (configuration not stated), the activation was -0.16%.
Compound `Cc1ccc(Cc2cnc(N)s2)o1` has an activation of 0.06%.
`Cc1ccccc1Cn1c(C)c(C(=O)NCc2cccc(C(F)(F)F)c2)sc1=O` was tested, and the activation was 2.6%.
For `O=C(NC(c1ccc(Cl)cc1)c1cnccn1)C1CCN(Cc2ccc(Cl)cc2)CC1` (configuration not stated), the activation was -0.34%.
Work on `O=C(CN1CCOCC1)N/N=C/c1ccc(-c2ccc(Br)cc2)o1` yielded an activation of -3.54%.
`CCCOc1ccc(F)cc1-c1cc(C(=O)NCc2ccc(F)cc2)[nH]n1` showed an activation of 0.57%.
`CCc1nc2c(OCCC3CCCCC3)cccn2c1N(C)C(=O)c1ccco1` showed an activation of 1.25%.
With `Cc1ccoc1C(=O)Nc1cccc(Oc2ccccc2)c1` the activation was 0.82%.
Compound `CCOC(=O)C1(C)CCCN(C(=O)c2ccc(N(C)C)cc2)C1` (configuration not stated) has an activation of -1.51%.
In the case of `O=C(Nc1cccc(C(F)(F)F)c1)c1ccc(N2CCNCC2)c([N+](=O)[O-])c1`, the activation is reported as -2.39%.
